Measured values: the supplement of paper PMC3334620
The full ranking holds about 33,000 sequences; the median of “E-score (-0.5 to 0.5)” is about -0.054, and the highest 2% start at about 0.35. The sample holds the highest values, similar sequences and a random draw of the others, so the mix is not that of the screen.

Each sequence was assayed against T1, Stb5 (UniProt P38699) (assay: PBM E-score (8-mer binding enrichment) (E-score (-0.5 to 0.5)); higher = stronger / more preferred TF binding). Conditions: protein concentration: 200 nM; construct: GST-full length.
T1 sequence: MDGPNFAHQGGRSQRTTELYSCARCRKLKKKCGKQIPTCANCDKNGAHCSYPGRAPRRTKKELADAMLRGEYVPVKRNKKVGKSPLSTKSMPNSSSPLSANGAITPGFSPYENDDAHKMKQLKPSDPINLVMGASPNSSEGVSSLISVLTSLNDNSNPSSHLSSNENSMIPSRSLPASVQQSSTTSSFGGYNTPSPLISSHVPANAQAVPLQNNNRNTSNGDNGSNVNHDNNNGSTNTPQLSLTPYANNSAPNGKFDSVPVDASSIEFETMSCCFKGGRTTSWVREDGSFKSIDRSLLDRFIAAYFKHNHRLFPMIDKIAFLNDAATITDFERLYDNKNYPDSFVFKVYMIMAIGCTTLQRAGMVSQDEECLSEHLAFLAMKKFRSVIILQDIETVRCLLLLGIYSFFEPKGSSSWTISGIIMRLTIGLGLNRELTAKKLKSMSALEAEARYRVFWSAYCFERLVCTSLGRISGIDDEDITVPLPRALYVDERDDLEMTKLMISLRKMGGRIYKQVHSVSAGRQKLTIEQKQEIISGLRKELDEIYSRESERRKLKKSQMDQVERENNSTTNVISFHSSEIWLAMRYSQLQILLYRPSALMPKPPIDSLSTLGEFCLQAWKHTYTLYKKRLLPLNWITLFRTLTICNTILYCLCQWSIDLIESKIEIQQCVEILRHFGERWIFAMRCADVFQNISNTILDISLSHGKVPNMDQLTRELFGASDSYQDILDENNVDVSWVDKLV
Method: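 Universal 'all 10-mer' protein binding microarrays (Agilent AMADID 015681) probed with GST-tagged S. cerevisiae TFs (full-length or DBD) made by in vitro transcription/translation (PURExpress), about 100-200 nM. Bound TF was detected with fluorescent anti-GST. Each ungapped 8-mer (which stands for itself and its reverse complement) is scored by the PBM enrichment score (E-score), a modified Wilcoxon-Mann-Whitney statistic from -0.5 to +0.5, computed with the Universal PBM Analysis Suite. Scale: above 0.35 generally sequence-specific binding.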

Sequence | PBM E-score
AAAGTCCG | 0.466
GACCCCCA | -0.201
AGCTCCTG | -0.18
AGGCGATA | -0.0449
CGTACCGC | 0.302
CAACACCC | -0.206
CGGGCTCC | 0.0609
TATACTCA | -0.245
CAGCGGAA | 0.164
CGGCGTCC | 0.277
CACTACTA | -0.117
CCCGAGAC | 0.146
CTCTTATC | -0.11
AAATACTG | -0.0876
AACGAGGG | -0.19
TGTCCCAA | -0.0294
ATCGCCTG | -0.215
CCAGAGGG | -0.0691
ACGCGGAC | 0.241
CAATGGCC | 0.0847
CGGGGTCA | 0.441
GTCGGAGA | 0.373
CTACCGCC | 0.305
AGGGGCTA | -0.0747
CTGGCCTC | -0.252

Sequence | PBM E-score
AAAGCCCG | 0.457
ACCGGACC | 0.354
CCACCGCG | 0.3
ACTCCGTC | 0.367
TGGCGCCA | 0.0517
ACCCCGCG | 0.367
AACACTAA | -0.111
ATGCCGAG | 0.147
GCCAAGGA | -0.0748
ACCGCCTA | 0.206
AAATTGAC | 0.0873
AAATCCGC | 0.354
AGACCTTC | -0.109
CCCCGCCC | 0.43
AAACTCCC | 0.104
AGACCGCG | 0.297
CCAGTGAG | -0.17
AGTCGGCA | 0.325
TGACGTCA | 0.158
AGCGCCGA | 0.342
ACGGGCCA | 0.169
AAGCTCCG | 0.429
CAGTCTAA | 0.00323
AGAGTTAC | -0.241
AATCTCCG | 0.423

Sequence | PBM E-score
AAGAACCG | 0.262
GGCCCCGA | 0.23
ATTGTCCC | 0.0499
CAATTATC | 0.215
ACCGGCGG | 0.403
AGCGCAGA | -0.0263
CGCCTTAA | 0.0389
ATCCCGAC | 0.39
ACTATTCA | -0.084
AACTAGCC | -0.148
AATATCCA | -0.00669
AAGTCCGT | 0.454
ATTCCGTG | 0.00715
GCTCTGAA | -0.166
ACGCTGCT | -0.0899
CGCCCGCC | 0.258
CCCGACAA | 0.328
GGACCGCA | 0.188
CTGCGTCA | -0.121
AATCGGTG | 0.405
ATTCAGCC | -0.129
AAGGCCTG | -0.0882
CGGTCGTA | 0.381
AGTGCCAG | -0.0267
ACCCGCCC | 0.276

Sequence | PBM E-score
ACGGGGTA | 0.248
GTTAGAAC | 0.0768
AAAGACCG | 0.448
AGTCAAGC | -0.3
CGTTTGGC | 0.0428
ACGGGGTG | 0.286
CTCCGCCA | 0.293
AATCATTG | -0.314
AGTCCGGG | 0.274
CGCAGAGC | -0.0211
CGACTCCA | -0.0871
GATCGGAA | 0.133
CACACCGA | 0.344
CAGCCCCG | 0.267
CGGTCCGA | 0.389
AAACTCTA | -0.134
AGACCCCC | -0.165
GGGCCCTA | -0.0134
CTAAGCCC | 0.324
AAGCGTGC | -0.171
GACACCGC | 0.454
AGGTTTTA | 0.0721
AGGCACCA | -0.0686
AATTGAAA | -0.198
CGCGGTTC | 0.205

Sequence | PBM E-score
CGGAGGGC | -0.0349
AAGCGGAC | 0.352
CATCCCGG | 0.134
AATTGGCC | -0.224
AGACCGAC | 0.385
CCATGGGC | -0.0701
AAGCCCGG | 0.411
AAGTAGCG | 0.0894
AGTCCCGC | 0.358
CGGCCTCC | 0.129
AGCTACAC | -0.174
TATCCCGA | 0.18
ATTATTGG | 0.0592
ATTGCAGA | -0.201
AGAGTTTA | -0.0332
GGGACATA | 0.132
ATGATCGG | 0.297
CGTTGTCC | -0.0582
ACACCCGT | 0.162
CTAAGACC | 0.22
ACCGCCAT | 0.265
AACACCCA | -0.0193
GTATCGGA | 0.263
AATTGCCC | 0.0559
GGCACCCA | -0.036

Sequence | PBM E-score
GGCAGTAA | 0.256
CGCACGAA | -0.0424
CGGTGTTC | 0.399
GAACTCAC | -0.221
ACCTGAAA | -0.098
AGTCCGCG | 0.339
ACGGTGTC | 0.408
ACTCCGGG | 0.327
AAAGTATG | -0.172
GTAACTAC | 0.109
CGCCGAGC | 0.261
CTTTGACA | -0.135
CGGGGACA | 0.415
AAAACGCG | 0.0108
CACTACCC | -0.179
GCCCGCTA | 0.233
ACCGAACG | 0.308
CACGGTGA | 0.282
CATGACCA | -0.378
AGTGCCGA | 0.387
CCTTAATA | 0.03
CGAGCGGA | 0.385
CGACTTAC | 0.0696
ACACCGGC | 0.4
CTAGTACC | 0.226

Sequence | PBM E-score
ACCGCGAT | 0.346
CTTGTGGC | -0.163
AGATAAGC | -0.142
AGCCCGAG | 0.05
CCCCCAGG | -0.281
CCCCCCGA | 0.14
AACAGTTG | -0.0985
CACCGGCA | 0.377
ATATACCG | 0.34
AGTTTCTG | -0.117
TCCAACAA | -0.129
AGGCGCCA | 0.041
TGTGGGAA | -0.16
GCCGCGGC | 0.331
CGGGCCGA | 0.327
CCCTCCGA | 0.0129
ACGCTCCG | 0.174
AACCCTTA | -0.147
CTTCACAC | -0.0447
AGGCGGGC | 0.275
TCGACCCA | -0.256
ATAATACG | 0.153
